Test results published in PubChem BioAssay (NCI).
The panel holds about 79,000 compounds, 15% with a hit somewhere; the sample as a whole holds those more often. The source made the active and inactive calls. Rule as the data show it: active = growth inhibition above about 70%; inactive = the rest.

Assay: NCI Yeast Anticancer Drug Screen. Data for the bub3 strain (AID 167)
Settings: S. cerevisiae bub3 mutant strain, at 50.0 µM, active compounds read high
Outline: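 In this screen, a yeast mutant lacking normal mitotic checkpoint function is challenged with compound. Relative growth versus vehicle gives the inhibition value.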

Row | SMILES | growth inhibition
1 | CC(=O)NNc1nc(C)c(C(=O)NNC(=O)C(=O)Nc2c(C)cccc2C(C)C)s1 | 37.5% (inactive)
2 | COc1cc(C2CC(=O)c3ccccc3O2)ccc1O (stereo not drawn) | 90.7% (active)
3 | CCC1CCC2C3CC=C4CC(OC(C)=O)C(N)CC4(C)C3CCC12C (stereo not drawn) | 85.6% (active)
4 | COc1ccccc1C1c2cc3c(cc2OC(N2CCOCC2)C1C)OCO3 (stereo not drawn) | 40.8% (inactive)
5 | O=C1C=C/C(=C(/c2ccc(O)c(O)c2)c2ccccc2S(=O)(=O)O)C=C1O | -1.5% (inactive)
6 | N#CSC#Cc1ccc(C#CSC#N)cc1 | 88.3% (active)
7 | Cc1c2ccccc2c(CCl)c2ccc3ccccc3c12 | 98.8% (active)
8 | Oc1ccc(C(=C(Br)c2ccccc2)c2ccc(O)cc2)cc1 | 89.3% (active)
9 | Clc1ccc(/C=N/Nc2c3ccccc3nc3ccccc23)c(Cl)c1 | 60.4% (inactive)
10 | CCCC#CCCOC(=O)c1cc([N+](=O)[O-])cc([N+](=O)[O-])c1 | 99.4% (active)
11 | CCOc1ccc2c(c1)n([O-])c1ccccc1[n+]2=O | 98.8% (active)
12 | COc1ccc(/C(Cl)=C(\c2ccc(OCCN(C)C)cc2)c2ccc(OC(=O)C(C)(C)C)cc2)cc1 | 89.4% (active)
13 | CCCCCCCCCCCCCCCCSC(=NC)NC | 99.1% (active)
14 | N#Cc1ccc(Oc2nc3ccccc3nc2-c2ccccc2)cc1 | 27.8% (inactive)
15 | Cc1ccc2c(c1)nc1n2C(N)=Nc2ccccc2S1 | 75.2% (active)
16 | COc1cc(NCc2ccc3nc(-c4ccccc4)c(N)nc3c2)cc(OC)c1OC | 37.2% (inactive)
17 | O=C(OCCC1CCCCC1)c1cc([N+](=O)[O-])cc([N+](=O)[O-])c1 | 88.5% (active)
18 | O=C1c2ccc3ccccc3c2CCC1[n+]1ccc2ccccc2c1 (stereo not drawn) | 71% (active)
19 | Cc1cc(NC(=S)SCc2ccc(Cl)cc2)c([N+](=O)[O-])cc1C | 96.2% (active)
20 | N#CC(O)C(Br)(Br)Br (stereo not drawn) | 84.7% (active)

Row | SMILES | growth inhibition
21 | C[CH2][Ge]([CH2]C)[CH2]C.C[CH2][Ge]([Cl])[CH2]C.C[CH2][Ge][CH2]C | 98.2% (active)
22 | COC1C(=[N+]=[N-])C(=O)NC(=O)N1C1OC(COC(c2ccccc2)(c2ccccc2)c2ccccc2)C(O)C1O (stereo not drawn) | 60.2% (inactive)
23 | CC(=O)Oc1ccc(C)c(C(C)C(Cl)(Cl)Cl)c1 (stereo not drawn) | 60% (inactive)
24 | OC(c1ccccc1)c1cccc(Br)c1 (stereo not drawn) | 30.1% (inactive)
25 | CC/C(=C1\C=CC(=O)S1)C(CC)c1ccc(OC(C)=O)cc1 (stereo not drawn) | 93.9% (active)
26 | COc1ccc(/C=C2/C(=O)NC3SC=C(c4cccc([N+](=O)[O-])c4)N23)cc1 (stereo not drawn) | 62.9% (inactive)
27 | O=C1O/C(=C2\OC(=O)c3ccccc32)c2ccccc21 | 5.25% (inactive)
28 | Clc1ncccc1-n1cccc1/C=N\N=C/c1cccn1-c1cccnc1Cl | -4.95% (inactive)
29 | Clc1nc2cc3nc(Cl)c(Cl)nc3cc2nc1Cl | 15.6% (inactive)
30 | CC(=O)c1c2c(cc3c1CC1(Cc4cc5c(cc4C1)C(=O)CCC5)C3)CCCC2 (stereo not drawn) | 6.25% (inactive)
31 | CCCCOS(=O)(=O)c1ccc(C)cc1 | -23.5% (inactive)
32 | C[N+]1(c2ccccc2)C=C(c2ccccc2)SC1=S (stereo not drawn) | 54.8% (inactive)
33 | COc1ccc(/C=N/N=c2\[nH][nH]/c(=N\N=C\c3ccc(OC)c4ccccc34)c3ccccc23)c2ccccc12 | 33.4% (inactive)
34 | CCCCCCCCCCCCCCCCN | 98.8% (active)
35 | CCCCCCCCCCCC[S+](C)C | 90.2% (active)
36 | CP(=O)(c1ccccc1)c1ccccc1 | 5.05% (inactive)
37 | CCCCCCCCCCCC(=O)OC/C=C/COC(=O)c1ccccc1 | 44% (inactive)
38 | O=C(O)CCC(O)=C1S(=O)(=O)OCCOS1(=O)=O | 15.7% (inactive)
39 | CCOC(=O)C1SC(=Nc2cccc(Cl)c2C)N=C1C (stereo not drawn) | 89.4% (active)

Assay: NCI Yeast Anticancer Drug Screen. Data for the mlh1 rad18 strain (AID 175)
Settings: S. cerevisiae mlh1 rad18 strain growth inhibition; at 5.0 µM (retest, dose inferred, filed as 0.5); active compounds read high
Outline: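 Read-out is yeast growth inhibition, calculated against vehicle-only controls. The compound was applied to a strain engineered with DNA damage repair alterations.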

Row | SMILES | growth inhibition
40 | CC(=O)NNc1nc(C)c(C(=O)NNC(=O)C(=O)Nc2c(C)cccc2C(C)C)s1 | -4% (inactive)
41 | COc1cc(C2CC(=O)c3ccccc3O2)ccc1O (stereo not drawn) | 15% (inactive)
42 | CCC1CCC2C3CC=C4CC(OC(C)=O)C(N)CC4(C)C3CCC12C (stereo not drawn) | 12% (inactive)
43 | COc1ccccc1C1c2cc3c(cc2OC(N2CCOCC2)C1C)OCO3 (stereo not drawn) | 9% (inactive)
44 | O=C1C=C/C(=C(/c2ccc(O)c(O)c2)c2ccccc2S(=O)(=O)O)C=C1O | 2% (inactive)
45 | N#CSC#Cc1ccc(C#CSC#N)cc1 | 100% (active)
46 | Cc1c2ccccc2c(CCl)c2ccc3ccccc3c12 | 100% (active)
47 | Oc1ccc(C(=C(Br)c2ccccc2)c2ccc(O)cc2)cc1 | 99% (active)
48 | Clc1ccc(/C=N/Nc2c3ccccc3nc3ccccc23)c(Cl)c1 | 0% (inactive)
49 | CCCC#CCCOC(=O)c1cc([N+](=O)[O-])cc([N+](=O)[O-])c1 | 5% (inactive)
50 | CCOc1ccc2c(c1)n([O-])c1ccccc1[n+]2=O | 81% (active)
51 | COc1ccc(/C(Cl)=C(\c2ccc(OCCN(C)C)cc2)c2ccc(OC(=O)C(C)(C)C)cc2)cc1 | 1% (inactive)
52 | CCCCCCCCCCCCCCCCSC(=NC)NC | 67% (inactive)
53 | N#Cc1ccc(Oc2nc3ccccc3nc2-c2ccccc2)cc1 | -4% (inactive)
54 | Cc1ccc2c(c1)nc1n2C(N)=Nc2ccccc2S1 | 0% (inactive)
55 | COc1cc(NCc2ccc3nc(-c4ccccc4)c(N)nc3c2)cc(OC)c1OC | -16% (inactive)
56 | O=C(OCCC1CCCCC1)c1cc([N+](=O)[O-])cc([N+](=O)[O-])c1 | 12% (inactive)
57 | O=C1c2ccc3ccccc3c2CCC1[n+]1ccc2ccccc2c1 (stereo not drawn) | 15% (inactive)
58 | Cc1cc(NC(=S)SCc2ccc(Cl)cc2)c([N+](=O)[O-])cc1C | 98% (active)
59 | N#CC(O)C(Br)(Br)Br (stereo not drawn) | 1% (inactive)

Row | SMILES | growth inhibition
60 | C[CH2][Ge]([CH2]C)[CH2]C.C[CH2][Ge]([Cl])[CH2]C.C[CH2][Ge][CH2]C | 12% (inactive)
61 | COC1C(=[N+]=[N-])C(=O)NC(=O)N1C1OC(COC(c2ccccc2)(c2ccccc2)c2ccccc2)C(O)C1O (stereo not drawn) | 15% (inactive)
62 | CC(=O)Oc1ccc(C)c(C(C)C(Cl)(Cl)Cl)c1 (stereo not drawn) | 0% (inactive)
63 | OC(c1ccccc1)c1cccc(Br)c1 (stereo not drawn) | 14% (inactive)
64 | CC/C(=C1\C=CC(=O)S1)C(CC)c1ccc(OC(C)=O)cc1 (stereo not drawn) | -4% (inactive)
65 | COc1ccc(/C=C2/C(=O)NC3SC=C(c4cccc([N+](=O)[O-])c4)N23)cc1 (stereo not drawn) | 5% (inactive)
66 | O=C1O/C(=C2\OC(=O)c3ccccc32)c2ccccc21 | 16% (inactive)
67 | Clc1ncccc1-n1cccc1/C=N\N=C/c1cccn1-c1cccnc1Cl | -1% (inactive)
68 | Clc1nc2cc3nc(Cl)c(Cl)nc3cc2nc1Cl | 29% (inactive)
69 | CC(=O)c1c2c(cc3c1CC1(Cc4cc5c(cc4C1)C(=O)CCC5)C3)CCCC2 (stereo not drawn) | 28% (inactive)
70 | CCCCOS(=O)(=O)c1ccc(C)cc1 | -6% (inactive)
71 | C[N+]1(c2ccccc2)C=C(c2ccccc2)SC1=S (stereo not drawn) | 12% (inactive)
72 | COc1ccc(/C=N/N=c2\[nH][nH]/c(=N\N=C\c3ccc(OC)c4ccccc34)c3ccccc23)c2ccccc12 | 12% (inactive)
73 | CCCCCCCCCCCCCCCCN | 98% (active)
74 | CCCCCCCCCCCC[S+](C)C | 30% (inactive)
75 | CP(=O)(c1ccccc1)c1ccccc1 | -24% (inactive)
76 | CCCCCCCCCCCC(=O)OC/C=C/COC(=O)c1ccccc1 | -7% (inactive)
77 | O=C(O)CCC(O)=C1S(=O)(=O)OCCOS1(=O)=O | -17% (inactive)
78 | CCOC(=O)C1SC(=Nc2cccc(Cl)c2C)N=C1C (stereo not drawn) | 38% (inactive)
